From PubChem BioAssay (EPA / NIEHS)
Activity calls are given as the source filed them. Rule for the calls: active = hit-call score of the fitted dose curve at least 0.9, where 1 is the maximum; inactive = score below 0.9.

target: Retinoic acid receptor alpha (Homo sapiens) (UniProt P10276); assay: ATG_DR5_RAR_CIS: Attagene CIS-FACTORIAL HepG2 Assay for human Retinoic Acid Receptor Alpha (RARE), DR5 submotif (AID 2282934); details: HepG2 Attagene cis-factorial RARE DR5 reporter, mRNA; actives raise or lower the signal;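 for AC50: reporter responds to endogenous RAR alpha beta and gamma in HepG2 not RARA alone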
Sequence (P10276 whole entry, looked up): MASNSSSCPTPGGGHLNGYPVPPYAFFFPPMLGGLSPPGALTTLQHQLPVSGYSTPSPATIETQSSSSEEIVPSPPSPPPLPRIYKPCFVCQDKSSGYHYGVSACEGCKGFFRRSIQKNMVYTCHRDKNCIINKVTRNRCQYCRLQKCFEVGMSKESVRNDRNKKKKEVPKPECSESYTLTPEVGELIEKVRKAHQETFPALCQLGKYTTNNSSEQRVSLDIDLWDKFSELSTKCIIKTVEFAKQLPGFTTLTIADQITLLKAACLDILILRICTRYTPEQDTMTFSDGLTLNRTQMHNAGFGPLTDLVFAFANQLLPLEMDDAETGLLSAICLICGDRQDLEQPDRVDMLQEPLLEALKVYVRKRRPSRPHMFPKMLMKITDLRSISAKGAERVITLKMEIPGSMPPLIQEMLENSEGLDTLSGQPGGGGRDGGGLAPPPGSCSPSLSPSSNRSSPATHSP
Protocol: ATG_CIS is a cell-based, multiplexed-readout assay that uses HepG2, a human liver cell line, with measurements taken at 24 hours after chemical dosing in a 24-well plate.ATG_DR5_RAR_CIS is one of 52 assay component(s) measured or calculated from the ATG_CIS assay. It is designed to make measurements of mRNA induction, a form of inducible reporter, as detected with fluorescence intensity signals by Reverse transcription polymerase chain reaction (RT-PCR) and Capillary electrophoresis technology.Data from the assay component ATG_DR5_RAR_CIS was analyzed into 1 assay endpoint. This assay endpoint, ATG_DR5_CIS, was analyzed with bidirectional fitting relative to DMSO as the negative control and baseline of activity. Using a type of inducible reporter, measures of mRNA for gain or loss-of-signal activity can be used to understand the reporter gene at the transcription factor-level as they relate to the gene RARA and RARB and RARG. Furthermore, this assay endpoint can be referred to as a primary readout, because this assay has produced multiple assay endpoints where this one serves a reporter gene function. To generalize the intended target to other relatable targets, this assay endpoint is annotated to the nuclear receptor intended target family, where the subfamily is non-steroidal.
Human liver HepG2 cells are transiently transfected with multiple reporter transcription units (MRTUs) in 6-well plates using FuGene 6 reagent (Roche; 3 ml FuGene/1 mg DNA). The MRTU constructs are regulated by a cis-regulating element (promoter). […] A major difference between the CIS and TRANS system is that in CIS activities of endogenous TFs are measured, whereas the TRANS assay evaluates changes in activities of exogenous, chimeric NR-Gal4 proteins. […] At the end of 24 hour incubation, total RNA was isolated using TriZol reagent (Invitrogen). The isolated RNA is then reverse-transcribed using oligo(dT) primer and Mo-MLV reverse transcriptase (Invitrogen) with DNAse I (Ambion) treatment for 30 min. The one-tenth of the produced cDNA was amplified by PCR using Taq DNA polymerase (Invitrogen) and two reporter sequence-specific primers. The PCR products were fluorescently labeled by primer extension with 6-arboxyfluorescein (6-FAM) 5'-labeled reporter sequence-specific primer (2 min at 95 C, 20 s at 68 C and 10 min at 72 C) and these products were digested with 5U of HpaI (New England Biolabs) for 2h at 37 C. The fragments were purified using Qiaquick PCR columns (Qiagen), analyzed on an ABI 3130xL genetic analyzer (Applied Biosystems) with peak positions identified by using a set of X-rhodamine (ROX)-labeled MapMarker1000 molecular weight standards (BioVentures). The raw capillary electrophoresis data was processed using Attagraph software (Attagene).

Row | SMILES | outcome | AC50
1 | O=C(CBr)c1ccc(O)cc1 | inactive | –
2 | CCCCCCCCCCCCN(C)C | – | 57.4 µM (active)
3 | CCOC(=O)c1ccccc1S(=O)(=O)NC(=O)Nc1nc(Cl)cc(OC)n1 | inactive | –
4 | C1CN2CCN1CC2 | inactive | –
5 | BrCc1ccc(Br)cc1 | inactive | –
6 | CC(O)(CS(=O)(=O)c1ccc(F)cc1)C(=O)Nc1ccc(C#N)c(C(F)(F)F)c1 (stereo not given) | inactive | –
7 | CCCCN(CCCC)C(=S)S | – | 100 µM (active)
8 | c1csc(-c2ccc(-c3cccs3)s2)c1 | inactive | –
9 | C=CC(Cl)CCl (stereo not given) | inactive | –
10 | O=S1OC[C@@H]2[C@H](CO1)[C@]1(Cl)C(Cl)=C(Cl)[C@@]2(Cl)C1(Cl)Cl (stereo not given in full) | inactive | –
11 | C[C@H]1C(=O)O[C@@H]2CCN3CC=C(COC(=O)[C@](C)(O)[C@]1(C)O)[C@H]23 | inactive | –
12 | Nc1nc(=S)[nH][nH]1 | inactive | –
13 | OC(Cc1ccccc1Cl)(Cn1[nH]cnc1=S)C1(Cl)CC1 (stereo not given) | inactive | –
14 | Fc1cccc(Cl)c1CCl | inactive | –
15 | CN(C1CCCCC1)C1CCCCC1 | inactive | –
16 | C#C[C@]1(O)CC[C@H]2[C@@H]3CCC4=CC(=O)CC[C@]4(C)[C@H]3CC[C@@]21C | inactive | –
17 | O=S(=O)(c1ccc(Cl)cc1)c1cc(Cl)c(Cl)cc1Cl | – | 100 µM (active)
18 | Clc1cc(C(Cl)(Cl)Cl)cnc1Cl | inactive | –
19 | Brc1ccc(Br)cc1 | inactive | –
20 | C=CC(=O)OCC(COC(=O)C=C)(COC(=O)C=C)COC(=O)C=C | inactive | –

Row | SMILES | outcome | AC50
21 | C=CC(=O)[O][Sn]([CH2]CCC)([CH2]CCC)[CH2]CCC | – | 0.0229 µM (active)
22 | Cc1cc(-c2cc(C)c(N)c(C)c2)cc(C)c1N | inactive | –
23 | C=CCc1ccccc1O | inactive | –
24 | CC(C)[N+](=O)[O-] | inactive | –
25 | C=CC(F)(C(F)(F)F)C(F)(F)C(F)(F)F (stereo not given) | inactive | –
26 | CNC(=O)CSP(=O)(OC)OC | inactive | –
27 | O=C(O)c1cc(I)cc(I)c1I | inactive | –
28 | N#Cc1ccc(Cl)cc1 | inactive | –
29 | O=C=Nc1ccc(Cl)cc1 | inactive | –
30 | CCC[N+](CCC)(CCC)CCC | inactive | –
31 | Cc1cc(C(C)(C)c2ccc(O)c(C)c2)ccc1O | – | 21.5 µM (active)
32 | Cc1cccc(N=Nc2ccc(N(C)C)cc2)c1 | inactive | –
33 | c1ccc2c(c1)Oc1ccccc1O2 | inactive | –
34 | COCCl | inactive | –
35 | c1cc[c]([Sb]([c]2ccccc2)[c]2ccccc2)cc1 | inactive | –
36 | c1ccc(-c2cccc(-c3ccccc3)c2)cc1 | inactive | –
37 | CC(C)C(C)(N)C#N (stereo not given) | – | 46.9 µM (active)
38 | CCCCCCCCCCCCCCC(Br)C(=O)O (stereo not given) | – | 26.9 µM (active)
39 | N#Cc1ccccc1N | inactive | –
40 | BrCCCCBr | inactive | –
